Laboratory results published in PubChem BioAssay (NCI).
Compounds without any hit were thinned out: in the full panel of roughly 79,000, 15% have a hit. A number with no mark means an inactive call. The source made the active and inactive calls. Rule as the data show it: active = growth inhibition above about 70%; inactive = the rest.

Assay: NCI Yeast Anticancer Drug Screen. Data for the wt1 strain (AID 149);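 also: 0% = growth of vehicle-treated wt1 cultures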
Conditions: S. cerevisiae wt1 strain (SPY 50644) growth inhibition, hits give high values
Protocol: Growth inhibition of yeast strains with defined genetic alterations is measured as a screen for potential anti-cancer activity. Selected strains with alterations in DNA damage repair or cell cycle control were exposed to compounds and growth inhibition was measured relative to vehicle treated controls. The strain used in this assay is wt1

Work on CCCCCNC(=O)c1c(O)[nH]c(=S)[nH]c1=O yielded a growth inhibition (at 1.2 µM) of -3%, a growth inhibition (at 3.7 µM) of 9% and a growth inhibition (at 11.0 µM) of 15%. The growth inhibition (at 33.0 µM) was 68% and the growth inhibition (at 100.0 µM) was 88% (active).

With Nc1nc(-c2ccccc2)c(-c2ccccc2)[se]1 the growth inhibition (at 1.2 µM) was -2%, the growth inhibition (at 3.7 µM) was -1% and the growth inhibition (at 11.0 µM) was -1%. For the same molecule, the growth inhibition (at 33.0 µM) was -2% and the growth inhibition (at 100.0 µM) was 3%.

Work on CN(C)CCSC1=Nc2ccc(Cl)cc2C(c2ccccc2Cl)=NC1 yielded a growth inhibition (at 1.2 µM) of -1%, a growth inhibition (at 3.7 µM) of -1% and a growth inhibition (at 11.0 µM) of 0%. The growth inhibition (at 33.0 µM) was 2% and the growth inhibition (at 100.0 µM) was -1%.

With CC1CCC2(NC1)OC1CC3C4CCC5CC(OC6OC(CO)C(OC7OC(CO)C(O)C(OC8OCC(O)C(O)C8O)C7OC7OC(CO)C(O)C(O)C7O)C(O)C6O)CCC5(C)C4CCC3(C)C1C2C (stereo not given) the growth inhibition (at 1.2 µM) was -6%, the growth inhibition (at 3.7 µM) was -15% and the growth inhibition (at 11.0 µM) was -18%. For the same molecule, the growth inhibition (at 33.0 µM) was -17% and the growth inhibition (at 100.0 µM) was 40%.

For CC1=C[C@H]2O[C@@H]3C[C@H]4OC(=O)/C=C\C=C\C(C(C)O)OCC(O)C(C)CC(=O)OC[C@@]2(C[C@@H]1O)[C@]4(C)[C@@]31CO1 (stereo not given in full), the growth inhibition (at 1.2 µM) was -13%, the growth inhibition (at 3.7 µM) was 24% and the growth inhibition (at 11.0 µM) was 93% (active). For the same molecule, the growth inhibition (at 33.0 µM) was 98% (active) and the growth inhibition (at 100.0 µM) was 98% (active).

With OC(c1ccc(Br)cc1)C(Cl)(Cl)Cl (stereo not given) the growth inhibition (at 1.2 µM) was -13%, the growth inhibition (at 3.7 µM) was -11% and the growth inhibition (at 11.0 µM) was -1%. For the same molecule, the growth inhibition (at 33.0 µM) was 89% (active) and the growth inhibition (at 100.0 µM) was 99% (active).

With O=[N+]([O-])c1cc(S(=O)(=O)F)ccc1Cl the growth inhibition (at 1.2 µM) was 27%, the growth inhibition (at 3.7 µM) was 28% and the growth inhibition (at 11.0 µM) was 9%. For the same molecule, the growth inhibition (at 33.0 µM) was 93% (active) and the growth inhibition (at 100.0 µM) was 99% (active).

With CN(CCc1ccc(Br)cc1)CCN1CCCCC1 the growth inhibition (at 1.2 µM) was 8%, the growth inhibition (at 3.7 µM) was 16% and the growth inhibition (at 11.0 µM) was 20%. For the same molecule, the growth inhibition (at 33.0 µM) was 60% and the growth inhibition (at 100.0 µM) was 97% (active).
